# Assay results reported in PubChem BioAssay.
# Active and inactive are the calls of the source.
# Legend:
# [1] = test system: PRMT1 (protein arginine N-methyltransferase 1); experiment: small molecules binding arginine methyltransferase PRMT1 – biochemical, small-molecule microarray, 635 nm fluorescence, primary screen (AID 1088); settings: higher = more signal;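 also: binding of Prmt1 protein to compounds spotted on small-molecule microarray slides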
# [2] = growth effects on S. cerevisiae YJM789 – YJM789 clinical isolate, OD600, 24 h, basal, primary screen (AID 1089); settings: higher = more signal, called active from +8 up or from −8 down;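 also: growth of clinical yeast isolate S. cerevisiae YJM 789 seeded 1000 cells per well; test concentration not given here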
# [3] = S. pombe growth modifiers, basal conditions – strain 972, OD600, 24 h, no modulator, primary screen (AID 1090);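 also: basal condition with compound alone and no growth modifier present; test concentration not given here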; settings: S. pombe 972 growth, higher = more signal, called active from +8 up or from −8 down
# [4] = budding yeast growth modifiers under rapamycin – strain BY4716, OD600, 96 h, primary screen (AID 1091); also: test concentration not given here; settings: S. cerevisiae BY4716 + rapamycin, higher = more signal, called active from +8 up or from −8 down
# [5] = biological target: Torsin-1A-interacting protein 2 (Homo sapiens) (UniProt Q8NFQ8); experiment: small molecules binding lysate-expressed LULL1 – cell lysate, human LULL1 lysate, 635/667 nm fluorescence, primary screen (AID 1092); settings: small-molecule microarray, hLULL1 lysate binding, 635 nm fluorescence; higher = more signal;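 also: probe is lysate of COS7 cells overexpressing human LULL1; score merges per-feature 667 nm fluorescence with signal-to-noise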
# [6] = optical density change of DRC41 E. coli – strain DRC41, OD650, 24 h, E. coli filamentation project, primary screen (AID 1093);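 also: MC1000 strain lacking acrAB efflux and sulA so SOS filamentation is blocked; test concentration not given here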; settings: E. coli DRC41 growth, higher = more signal, called active from +8 up or from −8 down
# [7] = probe aLefty2 binding to arrayed compounds – biochemical, biotinylated probe, 635/667 nm fluorescence, primary screen (AID 1094); settings: small-molecule microarray, higher = more signal;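 also: score merges spot fluorescence near 667 nm with spot signal-to-noise ratio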
# [8] = test system: Noggin (protein binding on small-molecule microarray); experiment: small molecules binding Noggin protein – biochemical, 635/667 nm fluorescence, primary screen (AID 1095); settings: 635 nm fluorescence, higher = more signal;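 also: score merges 667 nm feature fluorescence with signal to noise over triplicate slides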
# [9] = biological target: Neurogenic locus notch homolog protein 3 (Homo sapiens) (UniProt Q9UM47); experiment: small molecules binding NOTCH3 protein – biochemical, 635/667 nm fluorescence, primary screen (AID 1096); settings: small-molecule microarray, 635 nm fluorescence, higher = more signal
# [10] = probe aEGFR binding to arrayed compounds – biochemical, biotinylated probe, 635/667 nm fluorescence, primary screen (AID 1097); settings: small-molecule microarray, higher = more signal;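 also: probe is a biotinylated anti-EGFR antibody binding compounds printed on slides; score combines fluorescence near 667 nm and signal to noise of each spot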
# [11] = test system: Plasmodium falciparum Sir2 (PF13_0152, Sir2A); experiment: Plasmodium falciparum Sir2A binding compounds – biochemical, small-molecule microarray, 635 nm fluorescence, primary screen (AID 1098); settings: fluorescence 635 nm, higher = more signal;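 also: score merges spot fluorescence intensity with its signal-to-noise ratio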
# [12] = probe aDKK1 binding to arrayed compounds – biochemical, biotinylated probe, 635/667 nm fluorescence, primary screen (AID 1099); settings: small-molecule microarray, higher = more signal;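 also: score merges 667nm spot fluorescence with signal to noise across triplicate slides; reference of the scale not given here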
# [13] = probe aCHRDL2 binding to arrayed compounds – biochemical, biotinylated probe, 635/667 nm fluorescence, primary screen (AID 1100); settings: small-molecule microarray, higher = more signal
# [14] = change in splice reporter luminescence, either direction, cell-based, HEK293, spliceosome inhibition project, primary screen (AID 1101); settings: HEK293 splicing luciferase reporter, 24 h, higher = more signal, called active from +8 up or from −8 down;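 also: HEK293 cells carrying a splicing-competent luciferase reporter gene; test concentration not given here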
# [15] = biological target: Fibroblast growth factor 10 (Homo sapiens) (UniProt O15520); experiment: compounds binding fibroblast growth factor 10 – biochemical, small-molecule microarray, 635 nm fluorescence, primary screen (AID 1102); settings: FGF10 binding, fluorescence 635 nm, higher = more signal
# [16] = test system: glycogen synthase kinase-3 (GSK3A per assay name; protocol says GSK3B); experiment: compounds binding glycogen synthase kinase-3 – biochemical, small-molecule microarray, 635 nm fluorescence, GSK3A, primary screen (AID 1103); settings: fluorescence 635 nm, higher = more signal; also: the record names both GSK3A and GSK3B
# [17] = biological target: Epidermal growth factor receptor (Homo sapiens) (UniProt P00533); experiment: compounds binding epidermal growth factor receptor – biochemical, small-molecule microarray, 635 nm fluorescence, primary screen (AID 1104); settings: EGFR binding, higher = more signal;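 also: score merges 667 nm emission intensity with spot signal to noise over triplicate slides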
# [18] = biological target: Follistatin-related protein 3 (Homo sapiens) (UniProt O95633); experiment: compounds binding follistatin-related protein 3 – biochemical, small-molecule microarray, 635 nm fluorescence, primary screen (AID 1105); settings: FSTL3 binding, higher = more signal;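 also: score merges emission near 667 nm and signal to noise per printed spot across three slides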
# [19] = biological target: Dickkopf-related protein 1 (Homo sapiens) (UniProt O94907); experiment: small molecules binding DKK1 protein – biochemical, small-molecule microarray, 635 nm fluorescence scan, primary screen (AID 1106); settings: higher = more signal;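 also: score merges emission near 667 nm with signal to noise over three replicate slides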
# [20] = test system: Inhibin beta A chain (activin A); experiment: small molecules binding activin A – biochemical, small-molecule microarray, 635 nm fluorescence scan, primary screen (AID 1107); settings: INHBA, higher = more signal;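 also: mouse activin A protein probed at 4.33 µg/mL on printed slides; score merges bound-protein fluorescence near 667 nm with spot signal-to-noise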
# Epidermal growth factor receptor (Homo sapiens), sequence (P00533 whole entry, looked up): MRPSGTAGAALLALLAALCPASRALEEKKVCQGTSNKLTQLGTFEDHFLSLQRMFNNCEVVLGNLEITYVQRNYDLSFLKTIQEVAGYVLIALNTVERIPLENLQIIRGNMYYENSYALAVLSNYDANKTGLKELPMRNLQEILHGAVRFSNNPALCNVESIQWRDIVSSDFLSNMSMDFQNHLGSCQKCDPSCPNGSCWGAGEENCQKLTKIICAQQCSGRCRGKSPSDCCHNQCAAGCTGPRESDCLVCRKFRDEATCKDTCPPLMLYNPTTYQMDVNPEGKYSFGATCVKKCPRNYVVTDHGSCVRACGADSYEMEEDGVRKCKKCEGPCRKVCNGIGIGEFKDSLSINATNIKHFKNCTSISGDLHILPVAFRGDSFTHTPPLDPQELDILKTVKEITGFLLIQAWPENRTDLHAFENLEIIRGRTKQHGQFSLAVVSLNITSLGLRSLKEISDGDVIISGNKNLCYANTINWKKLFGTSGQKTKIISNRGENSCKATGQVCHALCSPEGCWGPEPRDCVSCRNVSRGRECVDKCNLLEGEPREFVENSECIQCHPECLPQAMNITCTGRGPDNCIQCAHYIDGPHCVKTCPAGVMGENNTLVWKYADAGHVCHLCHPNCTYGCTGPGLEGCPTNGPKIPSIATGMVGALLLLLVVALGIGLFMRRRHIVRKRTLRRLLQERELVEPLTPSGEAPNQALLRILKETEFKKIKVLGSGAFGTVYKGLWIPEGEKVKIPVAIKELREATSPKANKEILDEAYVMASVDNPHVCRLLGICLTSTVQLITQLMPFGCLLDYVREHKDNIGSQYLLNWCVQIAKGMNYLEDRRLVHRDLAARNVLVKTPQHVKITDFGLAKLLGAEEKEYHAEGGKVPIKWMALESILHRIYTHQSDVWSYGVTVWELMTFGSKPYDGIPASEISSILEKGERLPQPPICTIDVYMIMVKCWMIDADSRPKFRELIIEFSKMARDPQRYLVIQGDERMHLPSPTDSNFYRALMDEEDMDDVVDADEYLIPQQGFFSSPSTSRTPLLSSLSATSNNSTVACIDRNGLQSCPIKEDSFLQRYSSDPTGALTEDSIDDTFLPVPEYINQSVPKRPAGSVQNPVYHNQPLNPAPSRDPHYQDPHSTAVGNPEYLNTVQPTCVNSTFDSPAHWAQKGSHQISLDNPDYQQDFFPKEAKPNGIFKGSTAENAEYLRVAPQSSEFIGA
# Fibroblast growth factor 10 (Homo sapiens), sequence (O15520 whole entry, looked up): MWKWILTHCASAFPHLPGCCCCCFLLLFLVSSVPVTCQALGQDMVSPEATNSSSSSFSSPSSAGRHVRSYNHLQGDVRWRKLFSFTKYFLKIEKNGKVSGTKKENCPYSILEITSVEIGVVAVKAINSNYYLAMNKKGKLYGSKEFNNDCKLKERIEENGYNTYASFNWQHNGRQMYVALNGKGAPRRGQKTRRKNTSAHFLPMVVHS
# Follistatin-related protein 3 (Homo sapiens), sequence (O95633 whole entry, looked up): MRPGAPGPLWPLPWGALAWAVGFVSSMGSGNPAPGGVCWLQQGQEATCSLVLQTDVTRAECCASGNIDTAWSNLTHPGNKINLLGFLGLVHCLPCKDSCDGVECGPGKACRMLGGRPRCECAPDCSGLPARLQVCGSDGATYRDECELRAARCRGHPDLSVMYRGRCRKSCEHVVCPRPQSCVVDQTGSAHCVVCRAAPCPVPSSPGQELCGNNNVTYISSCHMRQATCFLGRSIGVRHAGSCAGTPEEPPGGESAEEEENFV
# Torsin-1A-interacting protein 2 (Homo sapiens), sequence (Q8NFQ8 whole entry, looked up): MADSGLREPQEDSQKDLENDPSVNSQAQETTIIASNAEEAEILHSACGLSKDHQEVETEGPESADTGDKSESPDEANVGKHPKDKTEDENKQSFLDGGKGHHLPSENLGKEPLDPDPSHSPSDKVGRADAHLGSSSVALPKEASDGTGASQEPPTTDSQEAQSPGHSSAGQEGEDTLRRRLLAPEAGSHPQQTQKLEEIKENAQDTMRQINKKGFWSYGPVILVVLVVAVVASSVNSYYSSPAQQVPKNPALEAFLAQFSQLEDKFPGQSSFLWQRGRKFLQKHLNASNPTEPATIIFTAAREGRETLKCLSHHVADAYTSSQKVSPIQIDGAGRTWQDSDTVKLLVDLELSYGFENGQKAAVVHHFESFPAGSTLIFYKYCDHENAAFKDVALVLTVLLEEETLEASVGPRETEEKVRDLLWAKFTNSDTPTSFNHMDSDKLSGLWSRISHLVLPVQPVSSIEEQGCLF
# Dickkopf-related protein 1 (Homo sapiens), sequence (O94907 whole entry, looked up): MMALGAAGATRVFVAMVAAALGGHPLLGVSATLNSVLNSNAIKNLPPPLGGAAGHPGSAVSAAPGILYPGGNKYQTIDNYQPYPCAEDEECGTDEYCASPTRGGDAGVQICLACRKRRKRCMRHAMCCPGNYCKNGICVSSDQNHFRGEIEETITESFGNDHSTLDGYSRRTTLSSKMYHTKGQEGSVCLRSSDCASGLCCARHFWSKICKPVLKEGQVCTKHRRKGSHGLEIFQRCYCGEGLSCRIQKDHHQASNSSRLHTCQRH
# Neurogenic locus notch homolog protein 3 (Homo sapiens), sequence (Q9UM47 whole entry, looked up): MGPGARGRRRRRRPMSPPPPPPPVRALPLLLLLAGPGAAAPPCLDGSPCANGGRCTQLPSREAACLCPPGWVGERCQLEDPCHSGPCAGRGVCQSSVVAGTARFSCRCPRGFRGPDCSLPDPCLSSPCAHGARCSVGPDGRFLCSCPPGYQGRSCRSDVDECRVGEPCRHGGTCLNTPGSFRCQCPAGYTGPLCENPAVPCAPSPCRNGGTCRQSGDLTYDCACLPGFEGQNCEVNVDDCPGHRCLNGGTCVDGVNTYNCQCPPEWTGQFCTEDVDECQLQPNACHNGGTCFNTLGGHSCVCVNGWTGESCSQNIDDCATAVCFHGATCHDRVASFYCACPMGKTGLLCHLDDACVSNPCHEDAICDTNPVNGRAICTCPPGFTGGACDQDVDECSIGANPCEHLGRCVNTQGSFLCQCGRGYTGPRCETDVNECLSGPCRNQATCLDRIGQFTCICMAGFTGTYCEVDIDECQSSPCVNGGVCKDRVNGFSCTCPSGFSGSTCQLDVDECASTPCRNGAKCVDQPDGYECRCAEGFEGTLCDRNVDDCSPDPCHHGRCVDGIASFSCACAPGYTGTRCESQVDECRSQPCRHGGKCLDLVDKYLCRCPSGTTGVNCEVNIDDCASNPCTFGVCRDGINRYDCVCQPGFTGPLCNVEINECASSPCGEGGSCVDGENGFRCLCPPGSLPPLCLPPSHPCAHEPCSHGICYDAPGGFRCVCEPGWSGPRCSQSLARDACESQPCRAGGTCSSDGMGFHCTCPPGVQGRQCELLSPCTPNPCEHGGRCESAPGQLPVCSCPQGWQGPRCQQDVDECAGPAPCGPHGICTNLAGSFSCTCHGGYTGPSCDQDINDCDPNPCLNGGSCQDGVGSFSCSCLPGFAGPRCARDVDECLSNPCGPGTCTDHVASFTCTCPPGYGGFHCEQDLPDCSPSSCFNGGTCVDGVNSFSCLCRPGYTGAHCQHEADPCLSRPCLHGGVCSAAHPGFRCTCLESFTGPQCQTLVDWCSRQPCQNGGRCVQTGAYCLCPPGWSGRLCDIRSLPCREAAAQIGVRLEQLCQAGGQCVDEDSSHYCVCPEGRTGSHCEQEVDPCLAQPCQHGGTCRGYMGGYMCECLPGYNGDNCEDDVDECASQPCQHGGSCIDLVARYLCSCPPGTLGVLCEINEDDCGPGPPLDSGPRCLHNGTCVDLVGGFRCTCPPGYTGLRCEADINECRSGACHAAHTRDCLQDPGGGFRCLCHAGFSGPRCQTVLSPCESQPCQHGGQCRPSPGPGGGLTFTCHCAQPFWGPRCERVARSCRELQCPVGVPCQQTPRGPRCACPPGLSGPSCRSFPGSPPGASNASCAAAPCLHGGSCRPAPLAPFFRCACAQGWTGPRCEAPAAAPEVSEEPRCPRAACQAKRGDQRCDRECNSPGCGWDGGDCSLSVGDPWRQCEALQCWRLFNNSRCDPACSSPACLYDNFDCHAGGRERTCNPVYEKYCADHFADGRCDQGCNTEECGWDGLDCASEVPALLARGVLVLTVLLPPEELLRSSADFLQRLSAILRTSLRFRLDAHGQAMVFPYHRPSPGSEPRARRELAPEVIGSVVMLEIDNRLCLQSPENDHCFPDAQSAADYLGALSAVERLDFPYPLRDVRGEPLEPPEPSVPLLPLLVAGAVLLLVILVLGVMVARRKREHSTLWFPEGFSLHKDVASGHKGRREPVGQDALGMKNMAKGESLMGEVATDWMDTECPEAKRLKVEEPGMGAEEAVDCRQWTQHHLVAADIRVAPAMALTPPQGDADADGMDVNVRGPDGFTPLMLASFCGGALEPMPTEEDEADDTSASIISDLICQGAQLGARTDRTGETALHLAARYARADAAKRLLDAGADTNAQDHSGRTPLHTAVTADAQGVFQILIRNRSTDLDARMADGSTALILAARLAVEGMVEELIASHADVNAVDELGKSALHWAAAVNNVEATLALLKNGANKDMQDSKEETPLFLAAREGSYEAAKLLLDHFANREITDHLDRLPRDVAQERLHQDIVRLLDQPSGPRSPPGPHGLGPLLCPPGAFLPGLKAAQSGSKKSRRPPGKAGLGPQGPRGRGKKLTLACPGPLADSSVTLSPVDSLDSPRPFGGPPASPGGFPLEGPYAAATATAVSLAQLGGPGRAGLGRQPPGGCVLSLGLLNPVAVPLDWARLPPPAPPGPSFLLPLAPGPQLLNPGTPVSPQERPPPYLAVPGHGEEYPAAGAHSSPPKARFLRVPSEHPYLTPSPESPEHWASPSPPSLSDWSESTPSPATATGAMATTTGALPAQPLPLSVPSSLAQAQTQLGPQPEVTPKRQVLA
SMILES,composite z-score [1],z-score [2],z-score [3],z-score [4],composite z-score [5],z-score [6],composite z-score [7],composite z-score [8],composite z-score [9],composite z-score [10],composite z-score [11],composite z-score [12],composite z-score [13],z-score [14],composite z-score [15],composite z-score [16],composite z-score [17],composite z-score [18],composite z-score [19],composite z-score [20]
[N-]=[N+]=NCc1ccccc1C[C@]1(C(=O)N2CCCCC2)N=C(c2ccc(OCCCO)cc2)O[C@H]1c1ccccc1,0.762,0.202 (inactive),-1.1 (inactive),22.5 (active),2.46,1.31 (inactive),0.124,0.0914,0.344,-0.125,0.92,0.484,0.769,-0.44 (inactive),0.567,0.568,-0.761,-0.278,-0.64,0.55
CN1C=C(C(=O)OCCS(C)(=O)=O)C(C(=O)OCCS(C)(=O)=O)=CC(CCCO)=CC1c1ccc(CN2CCCC2)cc1 (stereo not given),1.48,0.897 (inactive),-6.78 (inactive),-0.781 (inactive),3.06,0.0324 (inactive),0.383,0.845,0.984,0.273,0.867,0.633,0.539,-0.0863 (inactive),1.27,1.3,0.566,1.32,0.602,0.969
COCCOC(=O)N1C(=O)[C@@]2(c3cc(C#Cc4ccc(OC)cc4)ccc31)[C@H](C(=O)N1CCCCCCC1)[C@H]1C(=O)O[C@H](c3ccccc3)[C@H](c3ccccc3)N1[C@@H]2c1ccccc1OCCO,1.44,1.83 (inactive),1.44 (inactive),3.98 (inactive),3.66,-0.291 (inactive),1.63,1.91,1.12,1.02,1.55,2.5,1.57,0.00537 (inactive),0.766,1.32,1.07,1.56,1.61,1.66
COC(=O)[C@@]1(Cc2ccccc2CN=[N+]=[N-])COC(c2ccc(OCCCO)cc2)=N1,1.26,-1.38 (inactive),-6.67 (inactive),-1.9 (inactive),3.04,0.441 (inactive),0.175,-1.69,-1.25,-0.442,1.97,0.269,1.23,0.861 (inactive),-1.76,-1.02,-1.76,-1.68,-3.61,-1.48
COCC(=C=CC[C@@H](O)c1ccc(OCCO)cc1)C[C@@H](O)COCc1ccccc1,1.55,-1.31 (inactive),-0.979 (inactive),-0.474 (inactive),3.16,1.55 (inactive),0.0282,1.43,0.964,0.049,0.804,-0.0148,0.548,-1.83 (inactive),1.52,0.611,0.158,0.939,-0.0983,1.42
CCCCCCCCCCC(O)C1C=CC2C(=O)N(C)C(=O)C2N1N1CCCCC1 (stereo not given),-0.804,1.16 (inactive),-2.31 (inactive),2.18 (inactive),1.64,-1.6 (inactive),-0.118,-1.9,-1.14,-0.368,0.331,-0.267,0.598,1.53 (inactive),-1.9,-1.41,-2.01,-1.63,-1.29,1.35
C=CCC(OC(C)=O)[C@@H]1[C@@H](N(Cc2cccc3ccccc23)C(=O)c2ccc(-c3ccccc3)cc2)c2cc(OCCCO)ccc2N1C(=O)c1ccc2ccccc2n1 (stereo not given in full),0.929,-0.637 (inactive),0.651 (inactive),-0.0728 (inactive),1.01,-0.747 (inactive),0.157,0.37,0.296,-0.0271,0.0273,0.052,0.265,-0.395 (inactive),0.186,0.159,-0.0618,0.389,0.19,1.31
CCN(CC)c1ccc(N2CC=CC34O[C@@H]5C=CCOC(=O)[C@@H]5[C@H]3C(=O)N(CCCO)[C@@H]4C2=O)cc1 (stereo not given in full),0.586,-0.6 (inactive),-0.197 (inactive),-0.298 (inactive),1.57,1.6 (inactive),-0.139,-0.927,-0.453,-0.188,0.481,-0.464,0.0573,-1.6 (inactive),-0.946,-1.11,-0.853,-0.69,-0.901,1.65
COCCOC(=O)N1C(=O)[C@@]2(c3ccccc31)[C@H](c1ccc(OCCO)cc1)N1[C@H](c3ccccc3)[C@H](c3ccccc3)OC(=O)[C@H]1[C@@H]2C(=O)N1CCN(c2ncccn2)CC1,1.54,1.52 (inactive),1.01 (inactive),5.4 (inactive),2.5,0.374 (inactive),0.101,1.34,1.05,0.241,1.22,0.639,0.539,-0.483 (inactive),1.42,1.34,0.791,1.44,1.09,0.943
C=CCC(OC(C)=O)[C@@H]1[C@@H](N(Cc2ccc(-c3cccc(C(F)(F)F)c3)o2)C(=O)c2cccc3ccccc23)c2cc(OCCCO)ccc2N1C(=O)c1ccc2ccccc2c1 (stereo not given in full),-0.429,0.611 (inactive),0.609 (inactive),-0.549 (inactive),-0.255,0.0268 (inactive),-0.0728,0.307,-0.1,-0.122,0.542,0.0086,0.256,-0.874 (inactive),0.119,-1.08,0.142,0.317,0.289,1.2
